Compound activity (PubChem BioAssay)
Mm-Cpn inhibitor: inhibitors of Methanococcus maripaludis chaperonin TRiC (MmCpn); purified Mm-Cpn ATPase, ADP Transcreener TR-FRET; Potency, µM (top dose mostly 76.9 µM), usual class: inhibitors; 330,000 compounds, 0.031% hits; further: nearly all actives have a fitted effect of over 80% in size
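Measured: ADP formation by purified Mm-CPN. Conditions: 25 nM protein, 10 uM ATP, Tris pH 7.4 with Mg2+, K+ and DTT, 37°C for 30 min. Detection: Transcreener HTRF after 30 min at room temperature.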
RXFP1 ag: RXFP1 (human) receptor agonism | Q9HBX9 | HEK293T-RXFP1 cAMP TR-FRET, 30 min; response scale: percent of porcine relaxin response, buffer zero | Potency, µM (top dose mostly 57.5 µM), usual class: activators | 370,000 compounds, 0.3% hits | AID 2676; further: nearly all actives have a fitted effect of over 60% in size
Target sequence (Q9HBX9 whole entry, looked up): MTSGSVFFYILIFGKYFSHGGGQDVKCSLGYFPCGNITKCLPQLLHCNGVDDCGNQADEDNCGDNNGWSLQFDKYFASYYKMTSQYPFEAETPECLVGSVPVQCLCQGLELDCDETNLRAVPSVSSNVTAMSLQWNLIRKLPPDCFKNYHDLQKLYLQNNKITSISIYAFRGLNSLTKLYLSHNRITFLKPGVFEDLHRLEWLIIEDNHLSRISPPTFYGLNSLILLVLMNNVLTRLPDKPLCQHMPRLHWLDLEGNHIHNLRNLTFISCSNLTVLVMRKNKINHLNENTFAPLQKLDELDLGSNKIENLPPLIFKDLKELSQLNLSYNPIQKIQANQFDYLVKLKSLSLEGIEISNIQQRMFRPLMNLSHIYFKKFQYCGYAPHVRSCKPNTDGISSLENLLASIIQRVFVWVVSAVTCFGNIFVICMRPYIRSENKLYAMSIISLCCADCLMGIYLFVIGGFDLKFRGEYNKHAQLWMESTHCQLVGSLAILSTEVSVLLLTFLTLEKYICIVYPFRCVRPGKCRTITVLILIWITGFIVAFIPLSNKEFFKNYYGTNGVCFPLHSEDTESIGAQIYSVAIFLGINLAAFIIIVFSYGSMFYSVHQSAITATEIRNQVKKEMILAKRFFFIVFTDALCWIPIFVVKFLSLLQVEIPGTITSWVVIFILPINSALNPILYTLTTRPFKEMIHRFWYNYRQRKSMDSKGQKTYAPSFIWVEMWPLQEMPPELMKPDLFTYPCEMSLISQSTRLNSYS
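HEK293 cells stably expressing RXFP1, treated 30 min at 37C with compounds plus PDE4 inhibitor Ro 20174; cAMP measured by HTRF TR-FRET. Normalized to buffer and 29 nM porcine relaxin; EC50 by Hill fit.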
gsp agonist: agonists of gsp mutant (McCune-Albright syndrome). gsp mutant cells, cAMP HTRF, 30 min. Potency, µM (titrated, usually from 76.9 µM), actives largely listed as activators. 340,000 compounds, 0.13% hits. AID 624287; active means well fitted activation curve with a large enough effect; inconclusive means small, poorly fitted or top-dose-only effect, or another doubt; inactive means no such curve, though single readings can be large or run the other way; cell line not stated here;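 further: phosphodiesterase inhibitor Ro 20-1724 added with compounds to block cAMP breakdown; nearly all actives have a fitted effect of over 60% in size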
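Cells in DMEM/10% FBS with G418 were pretreated with compounds in DMSO plus […] (300 uM stock) for 30 min at 37C. cAMP was measured by HTRF (cAMP-d2 plus anti-cAMP antibody-K) after 30 min at room temperature.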
RXFP1 antag: RXFP1 (human) relaxin receptor antagonism; Q9HBX9; AID 1259400; activity change, negative = inhibition, % at 57.5 µM; HEK293-RXFP1, relaxin-stimulated cAMP HTRF, 30 min; active compounds read low; 350,000 compounds, 0.59% hits;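 active means activity change of -60% or lower, but not beyond a set lower limit; inconclusive means change between -60% and -40%, or beyond the set limit; inactive means change above -40%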
CCT chaperon mod: changes cytosolic chaperonin activity; activity change, % (no concentration beside the values), hits read low; 360,000 compounds, 0.3% hits; purified chaperonin ATPase assay, HTRF ADP detection, 30 min; in the data active means activity change below about -30%
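ATPase activity: ADP formed was measured by HTRF Transcreener (665/615 nm ratio) after 30 min at 37 deg C with 10 uM ATP. Compounds screened at one 76 uM concentration against 40 or 20 nM TRiC in Tris pH 7.4/KCl/MgCl2/DTT buffer.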
gsp antag: gsp mutant antagonism; gsp-mutant cells, cAMP HTRF, 30 min; 340,000 compounds, 0.4% hits; Potency, µM (doses to about 76.9 µM), usual class: inhibitors; calls by dose curve; cell line not stated here;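 further: intracellular cAMP measured with PDE inhibitor Ro 20-1724 present during compound exposure; nearly all actives have a fitted effect of over 65% in size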
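HTRF cAMP measurement after 30 min RT detection following 30 min, 37C compound treatment alongside […] (added as 300 uM solution) in G418-selected cells seeded at 2000/well and grown 16–24 h.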
Hits are given with their value; 0 = inactive; ? = inconclusive; - = no result given; ! = not active in a repeat; [ ] = remark or other dose. In the library only some 1.2% were active in any assay of this set; here they are far more common. Unless noted, the call rests on the fitted dose curve; in most records, active means well fitted curve in the direction sought with a large enough effect; inconclusive means small, poorly fitted or top-dose-only effect, or another doubt; inactive means no such curve, though single readings can be large; an effect the other way counts as inactive or inconclusive.

SMILES | Mm-Cpn inhibitor | RXFP1 ag | gsp agonist | RXFP1 antag | CCT chaperon mod | gsp antag
CNCCCOc1ccc(Cl)cc1C(C)(C)C | 0 | 0 | 0 | -85.2 | 0 | 0
O=C(OC1CCOC1=O)c1cc(-c2cccs2)nc2ccccc12 (stereo not given) | 0 | ? | 0[15.4 µM] | 0 | -74.0 | 0
O=[N+]([O-])c1ccc(C2CN=C(Nc3ccccc3)S2)cc1 (stereo not given) | 0 | 0 | 0 | 0 | 0 | 0
Cc1csc2nc(O)c(C(=O)NC3CCCCC3)c(=O)n12 | 0 | 0 | 0 | 0 | 0 | 0
c1ccc(Nc2nc(Nc3ccccc3)nc(N3CCNCC3)n2)cc1 | 0 | 0 | 0 | -101 | 0 | 0
CCCc1nnc(NC(=O)c2nc(S(=O)(=O)Cc3ccc(C)cc3)ncc2Cl)s1 | 0 | 0 | 0 | 0 | 0 | 28µM
Cc1ccc(NC(=O)C(NS(=O)(=O)c2ccc3c(c2)CCC(=O)N3)c2ccccc2)cc1C (stereo not given) | - | 0 | - | - | - | -
CC(C)NC(=O)/C(C#N)=C/c1cccc(NC(=O)c2ccccc2Cl)c1 | 0 | 0 | 0[15.4 µM] | -62.8 | 0 | 0
COc1cccc(C2/C(=C(/O)c3ccc4c(c3)CC(C)O4)C(=O)C(=O)N2CCCn2ccnc2)c1 (stereo not given) | 0 | ? | 13µM | 0 | 0 | 0
COc1ccc(NC(=O)c2c(NCc3ccc(C)o3)sc3c2CCC(C)C3)cc1 (stereo not given) | - | 0 | - | 0 | - | -
N#Cc1c(NC(=O)C2CC(c3ccccc3O)=NO2)sc2c1CCC2 (stereo not given) | 0 | 0 | 0 | 0 | 0 | 0
O=C(c1ccc(Br)o1)N1CCN(c2ccc(F)cc2)CC1 | 0 | 0 | 0 | 0 | 0 | 0
COc1ccc(C)cc1NC(=S)N1CC(C)OC(C)C1 (stereo not given) | 0 | 0 | 0 | 0 | -48 | 0
CCOc1cccc(C2/C(=C(/O)c3ccc4c(c3)CC(C)O4)C(=O)C(=O)N2Cc2ccncc2)c1 (stereo not given) | 0 | ? | 5.01µM | 0 | 0 | 0
COc1ccc(S(=O)(=O)Nc2ccccc2C(=O)Nc2nc(-c3ccc(F)cc3)cs2)cc1OC | 0 | 0 | 0[15.4 µM] | 0 | 0 | 35µM
Cc1cc(C=O)c(C)n1-c1ccc(NC2CCCC2)c([N+](=O)[O-])c1 | 0 | 0 | 0[15.4 µM] | -64.6 | 0 | 0
COc1ccccc1CN(C)C(=O)c1cc(-c2cccs2)nc2ccccc12 | 0 | 0 | 0 | 0 | 0 | 39.8µM
CC1C=CCC2C(=O)N(c3cccc(C(=O)N4CCN(c5ccc(F)cc5)CC4)c3)C(=O)C12 (stereo not given) | 0 | 0 | 28µM | 0 | 0 | 0
CC(=O)Nc1cccc(NC(=O)c2cccc(-c3ccc(O)cc3)c2)c1 | 0 | 0 | 0[15.4 µM] | 0 | -70 | 0
O=C(COC(=O)c1ccco1)Nc1nc2c(F)c(F)c(F)cc2s1 | 0 | 0 | 0 | 0 | 0 | 0
CN(C)CCOC(c1ccc(Cl)cc1)c1ccccn1 (stereo not given) | 0 | 0 | - | 0 | -51! | 0
COc1ccc2[nH]c3c(=O)n(CCCCC(=O)N4CCCC4)c(=S)[nH]c3c2c1 | 0 | 0 | 0 | -107 | 0 | 0
CCCc1ccc(OCc2ccc(C(=O)N3CCN(c4ccccn4)CC3)o2)c(OC)c1 | 0 | 0 | 0 | -63 | 0 | ?
COc1cc(C(=O)NCC(=O)N2CCN(S(=O)(=O)c3ccccc3)CC2)cc(OC)c1OC | 0 | 0 | 0[15.4 µM] | -64 | 0 | 0
CC(=O)n1cc(C2C(=O)CCCC2=O)c2ccccc21 | 0 | 0 | ? | 0 | 0 | 0
SMILES | Mm-Cpn inhibitor | RXFP1 ag | gsp agonist | RXFP1 antag | CCT chaperon mod | gsp antag
COc1cccc(NC(=O)C2CCCN2C(=O)Nc2ccccc2)c1 (stereo not given) | 0 | 0 | 0[15.4 µM] | 0 | 0 | 0
CN(C)CCNc1ccc2nnn3c4ccc(O)cc4c(=O)c1c23 | - | - | ? | 0 | 0 | 0
O=[N+]([O-])c1ccc(Sc2cccc[n+]2[O-])c2nonc12 | 0 | 0 | 0[15.4 µM] | ? | 0 | 35µM
O=C(NCc1ccc(F)cc1)c1cc2cccc3c2n1CCS3 | - | 0 | - | 0 | - | -
COC(=O)c1c(-c2ccc(OC)cc2)sc2cc3c(cc12)OCO3 | 50µM | 0 | 0 | - | 0 | 0
O=C(CSCc1ccc(Cl)cc1)Nc1cc([N+](=O)[O-])ccc1O | 0 | 0 | 0 | 0 | 0 | ?
CCN(Cc1ccccc1)C(=O)Cn1c(=O)n(-c2ccc(Cl)cc2)c(=O)c2c(C)c(C)sc21 | - | 0 | - | 0 | - | -
O=S(=O)(Nc1cccc(-c2ccc(N3CCCCCC3)nn2)c1)c1cccc(F)c1 | 0 | 0 | 0 | 0 | 0 | ?
CC(C)N(CCCNC(=O)Cn1ncc2c([nH]c3ccccc32)c1=O)Cc1ccccc1 | 0 | 0 | ? | -74.8! | 0 | 0
Cc1ccc2c(c1)/C(=C/c1ccc(F)cc1)C(=O)N2 | 0 | 0 | 0 | 0 | 0 | 0
O=C(Nc1cc(Cl)cc(Cl)c1)c1ccc(F)c(S(=O)(=O)N2CCc3ccccc32)c1 | - | 0 | - | 0 | - | -
COc1ccccc1N1CCN(C(=O)c2cnn(-c3ccc(F)cc3F)c2C2CCNCC2)CC1 | - | 0 | - | - | - | -
Cc1oc2ccc(O)c(CN(C)Cc3ccccc3)c2c1C(=O)Nc1cccc(C(F)(F)F)c1 | - | 0 | - | 0 | - | -
O=S(=O)(Nc1cccc(F)c1)c1ccc2[nH]c3c(c2c1)CCCCC3 | - | 0 | - | 0 | - | -
COc1cc(C2CC(=O)Nc3ccc4ccccc4c32)ccc1OC(=O)C(C)C (stereo not given) | - | 0 | - | 0 | - | -
CCc1ccc(NC2=NCC(c3ccccc3)S2)cc1 (stereo not given) | 0 | 0 | 0[15.4 µM] | -69 | 0 | ?
Cn1c(/C=C/c2ccccc2)nc2ccccc21 | 0 | 0 | 0 | 0 | 0 | 0
CS(=O)(=O)c1ccc(S(=O)CC(=O)OCc2ccccc2)c([N+](=O)[O-])c1 (stereo not given) | 0 | 0 | 0[15.4 µM] | -108.4 | 0 | ?
COc1ccc(NC(=O)CN(C)CC(=O)N2CCCCCC2)cc1 | 0 | 0 | 0[15.4 µM] | -90 | 0 | 0
Cc1ccc(C(=O)NCC(c2cccnc2)N2CCc3ccccc3C2)cc1C (stereo not given) | - | 0 | - | 0 | - | -
Nc1ncnc2c1ncn2[C@@H]1O[C@H](COS(=O)(=O)O)[C@@H](O)[C@H]1O | 0 | 7.08µM | - | - | 0 | 0
O=C(NCc1ccc(F)cc1)C1CCC(CNS(=O)(=O)c2cccs2)CC1 (stereo not given) | 0 | 0 | 0[15.4 µM] | 0 | 0 | 0
CN(C)CCN(C(=O)c1ccc2ccccc2c1)c1nc2cc3c(cc2s1)OCCO3 | 0 | 0 | 0 | 0 | 0 | 0
CC1CCN(C(=O)COC(=O)CCCN2C(=O)c3cccc4cccc(c34)C2=O)CC1 | 0 | 0 | ? | 0 | -94.2 | 0
O=S(=O)(Nc1cccc(-c2ccc(N3CCCCCC3)nn2)c1)c1ccc(C(F)(F)F)cc1 | 0 | 0 | 0 | -68.0 | 0 | ?
CCCCNC(=O)c1sc(=S)n2c1[nH]c(=O)c1ccc(C(=O)NCCc3ccc(OC)c(OC)c3)cc12 | 0 | 0 | ? | 0 | 0 | 35.5µM
CC(=O)N1c2c(cc(Br)cc2S(=O)(=O)Nc2c(C)n(C)n(-c3ccccc3)c2=O)CC1C (stereo not given) | 0 | 0 | 0[15.4 µM] | 0 | -41.3 | -
